Assay results as given in the supplement of paper PMC11417369.
In all, about 25,000 sequences were measured (“ln(normalized median fluorescence intensity)”: median about 7.1, highest 2% from about 10 on). The entries come from a sample that favours the highest values as a whole.

System: PfSIP2 AP2 domain 1 (GST-tagged)
Experiment: gcPBM binding intensity (ln(normalized median fluorescence intensity)); higher = stronger DNA binding
In short: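 GST-fused DNA-binding domains of P. falciparum, expressed in E. coli, were applied at about 25 μg on average for 1 h to an Agilent 4 × 180k array of primer-extended double-stranded 36-bp intergenic genomic probes and negative controls. Binding intensity is the highest Masliner-normalised natural-log median intensity across replicate spots of either probe orientation, measured with Alexa488 anti-GST antibody and a 488 nm scan.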

| Sequence | gcPBM binding intensity (ln) |
| --- | --- |
| ACATATATGTATAATACACACACTAATATATAATTG [CACACA_site1966] | 7.15 |
| TTTTTTAGATTACATAAATATAAATATAAATATATA [GTGCAC_negctrl_site459] | 6.68 |
| ATAAATAAAACAACAGTGCAATAAAATTAGTTGAGG | 7.5 |
| AATACAATAAAATAGTGTACATATATATTATGTATA [XGTACX_site8258] | 6.93 |
| TATTTATTTATGTGTTGTACAAATAAATAGAGGTAT [XGTACX_site6408] | 7.35 |
| CTAATCGTGCACAACTGTACATTTGTCAAGGGCAAT [XGTACX_site8662] | 10.4 |
| GTATAATTATGTGCACGTACATATTTTATTATATAT [XGTACX_site8586] | 9.21 |
| ATTGTAAGGAAACACACACACATATATATGTATATA [CACACA_site676] | 7.07 |
| TTTTTTTTTTTTTTTTTTGGTGAGAGAAGAAAATTC [CACACA_negctrl_site950] | 7.02 |
| TTATATAAAGAATGTACACACAGAAATGCACAGACA [CACACA_site5288] | 8.26 |
| AATAGAAAAAAATAAGTGCATTTTGGTATTCATCAT [GTGCAC_site9614] | 8.14 |
| CAAAAGGATAGGCACACACACACACCCATATATATA [CACACA_site2199] | 7.55 |
| TTATCATATCATGGAAGTACAAATAAAATATATAAC [XGTACX_site1608] | 7.24 |
| GACACCCATAAATATACACACGCACAACACAAAATA [CACACA_site8944] | 7.67 |
| TCCTAATATATGTATGCACACACAATATATACATAT [CACACA_site9111] | 7.36 |
| TATATATATATATGGGTGCATTTTTTTGTCCATGTA [GTGCAC_site9868] | 10.7 |
| TTTATTTGTGCATATACACACTTAAATATGTTTATT [CACACA_site7772] | 7.65 |
| TGCATAATTAAAAATGGTACACTGTATTTATAATAT [XGTACX_site1575] | 7.13 |
| CATAAAAATGGATACACACACATAATATATATATAT [CACACA_site3619] | 9.01 |
| AAAAAAAAAAAAAACACACACATGCACCTCATATTA [CACACA_site556] | 11.4 |

| Sequence | gcPBM binding intensity (ln) |
| --- | --- |
| TTTTTTTTTAAGCAAAGGAAATCAAAATAAAAATAT [CACACA_negctrl_site719] | 7.08 |
| ATATTTTATAATTTTACACACCATATAAAATAATTC [CACACA_site2797] | 7.16 |
| AGAATTAAAATAAAGGTGCATTTTTTTGTTTCATGT | 11 |
| TGTGCATAAATTTATGCACACATAAAAAAAAAAAAA [CACACA_site8954] | 9.95 |
| TTATTTAAAAAATTTTTAAATATACAAAAAAAAAAA [TGCATGCA_negctrl_site464] | 6.88 |
| CATAAGAAAATAAAAACATGCACATAAGAAATATAC [TGCATGCA_site842] | 7.97 |
| AAAAAACGCACTCGTACACACATATTTTCTTTCTAA [CACACA_site3089] | 8.76 |
| CATTTGCACACGCACACACACATAAAAAGAAAAATA [CACACA_site6297] | 7.71 |
| TACAGATACGGACACACACACACACCCAGACAAAAA [CACACA_site4432] | 7.54 |
| ATTAAAAATATAGTCACACATACACCCATATATATT [CACACA_site5394] | 6.92 |
| AAGCGAATCTATATCACACACAAAAAAATCAGACTA [CACACA_site7072] | 6.94 |
| AAGGAGCCTATGAACACACACATGTACATATATTAA [CACACA_site4084] | 7.03 |
| TTGTTGTATTATTTATGTACATATGTATATGTATAT [XGTACX_site1315] | 7.17 |
| ATATCATCTTCTCTATCATTTTTTTTTTTTTTTTTT [CACACA_negctrl_site1220] | 7.69 |
| AAATACATATTTAGAAGTACATTTATACATTTAATA [XGTACX_site8871] | 7.04 |
| TTTATTTTATCATTTGCACACGCACCCAGACATAAA [CACACA_site4347] | 10.8 |
| AAGAACAAATATGAGGTGCAACACAATATATTATTA [GTGCAC_site9965] | 10.5 |
| CATCATCTTTTAAAGGTGCATAATAATATTGTTAAT | 11.1 |
| TAAATCAAAATAATTTAACACACAATTTTAATACTG [CACACA_site8744] | 6.67 |
| TAATTCTAAATAAATGTACACACAAAAATAAATGTA [CACACA_site8509] | 7.02 |

| Sequence | gcPBM binding intensity (ln) |
| --- | --- |
| TATTTATTATTATGTACACACTATATTAAAACATAA [CACACA_site4549] | 7.08 |
| TTGCATTAATTTATGTGTACATATAAATTTTTATTT [XGTACX_site3060] | 7.41 |
| CATACAATAAATATGGTGCATTTTATGTAACCGTTT [GTGCAC_site9420] | 10.4 |
| GGTATATATTCTATCACACATATTTCCATGAAAATA [CACACA_site4728] | 7.29 |
| ACCTATATAAGTTATACACACAAATATAGATATATA [CACACA_site7356] | 7.06 |
| AAAATTATACACACACGTACATATAAATAGAAATAT [XGTACX_site1753] | 7.12 |
| AGAACATGCAAACATGCACACAGAAAAAAAAAATAT [CACACA_site8442] | 8.26 |
| AAAAAAACATAACAAAATGAAACAAAACAAAAAGAA [GTGCAC_negctrl_site577] | 7.28 |
| TGGGCACCCATATACACACACAAATACAATGATAAA [CACACA_site4762] | 8.64 |
| TGTATGTTTGGGTGCACACATAAATATTATATATAG [CACACA_site3397] | 12.2 |
| TAAGAGTAGTTATATACACACATGTATATTATAGTT [CACACA_site6815] | 6.84 |
| AAACCCTATTCAATGCAATAATTTTATAATTTTTTT [TGCATGCA_negctrl_site434] | 6.91 |
| AATATAAATAAAAACACACACAATGGTACATATATA [CACACA_site3671] | 7.02 |
| TGCATTTTACTTGTTACACACATATAAAATTAACCA [CACACA_site7387] | 7.11 |
| AAAAAAAAAACACACACATGCACATCATATTATATA [TGCATGCA_site133] | 7.03 |
| AATATTTTATTTTGGGTGCAAAAGAATATTATTTCA | 10.4 |
| GGAACTTTTGGAGGTGCATGCGGAGCAATCTTTTCA [TGCATGCA_site454] | 10.6 |
| TTATAAAAGACAAAAGTGCATATATACATATGTATA | 8.27 |
